An excerpt weighted towards active compounds, which were near 21% of everything screened.
DRD3 antagonist – qHTS of D3 Dopamine Receptor Antagonist: qHTS | D3R cells, DiscoveRx beta-arrestin luminescence, antagonist mode; hits give low values | max response, negative = inhibition, % | 2.5% of 360,000 active | D(3) dopamine receptor (Homo sapiens), P35462; in the data active means max response below about -50%; inconclusive means no clear call, values can overlap the other calls; further: on the % scale 0 is the no-effect control and ±100 the full control effect
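Cells plated overnight at 1500 cells/well, then exposed to library compounds with dopamine controls for 90 minutes at 37 degrees C. DiscoveRx reagent added for 30–60 minutes at room temperature; luminescence read, quantitative HTS format.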
TDP1 cell CPT – qHTS for Inhibitors of human tyrosyl-DNA phosphodiesterase 1 (TDP1): qHTS in cells in presence of CPT | chicken DT40 Tdp1-/-;hTDP1 cells + 20 nM CPT, ATP luminescence, 48 h | 12% of 420,000 active | Potency, µM (highest dose often 46.2 µM), without a hit: at the highest dose activity change, negative = growth inhibition, hits mostly inhibitors; further: potency means the concentration at half of the fitted maximal effect; on the % scale 0 is the no-effect control and ±100 the full control effect; nearly all actives have a fitted effect of over 55% in size
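Chicken DT40 Tdp1-/- cells stably complemented with human TDP1 were seeded at 400 cells/well in medium containing 20 nM camptothecin, exposed to pin-transferred compounds, and grown at 37 °C for at least 48 hr. Viability was read as ATP luminescence.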
D3 ag – qHTS of D3 Dopamine Receptor Agonist: qHTS. max activation, %. 0.58% of 410,000 active. D3R DiscoveRx beta-arrestin cells, luminescence, 90 min; in the data active means max activation above about 30%; further: 0% is about no effect
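Agonist-mode cell screen: cells plated at 1500/well and incubated overnight at 37 °C, then exposed to library compounds for 90 min at 37 °C. Detection reagent was added for 30–60 min at room temperature, and luminescence was read.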
DT40 TDP1 no CPT – qHTS for Inhibitors of human tyrosyl-DNA phosphodiesterase 1 (TDP1): qHTS in cells in absence of CPT; DT40 Tdp1-/- hTDP1 cells, no CPT, ATP luminescence, 48 h; Potency, µM (titrated, usually from 46.2 µM), inactives show at the top dose activity change, negative = growth inhibition, usual class: inhibitors; 15% of 420,000 active; AID 686978, 2013; further: potency means the concentration at half of the fitted maximal effect; on the % scale 0 is the no-effect control and ±100 the full control effect; nearly all actives have a fitted effect of over 55% in size
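Readout: luminescence from CellTiter-Glo after 30 min in the dark at RT. Cells: DT40 Tdp1-/- with stable hTDP1, 400/well. Exposure: compounds alone, ≥48 hr, 37 °C.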
IL1B secr inh – qHTS for Inhibitors of Inflammasome Signaling: IL-1-beta AlphaLISA Primary Screen; activity change, % at 57.5 µM; 4.7% of 360,000 active; AID 743279, 2014; THP-1 LPS/ATP IL-1B secretion, AlphaLISA, 16 h; hits give low values; in the data active means activity change below about -50%; inconclusive means mostly about -30% to -49%; further: on the % scale 0 is the no-effect control and ±100 the full control effect
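Secreted IL-1B measured by AlphaLISA bead assay after 16 h compound exposure of THP-1 cells; compounds (final up to 57.5 uM) added 1 h before LPS (250 ng/mL) and ATP (1.25 mM) stimulation; lower signal means less secretion.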
ClpP mod – qHTS Assay for Activators of ClpP | Potency, µM (titrated, usually from 57.5 µM), inactives show at the top dose activity change, negative = active | 1.9% of 340,000 active | ATP-dependent Clp protease proteolytic subunit (Bacillus subtilis (strain 168)), P80244 | purified B. subtilis ClpP, FRET peptide cleavage, 20 min; active means well fitted falling curve with a large enough effect; inconclusive means small, poorly fitted or top-dose-only effect; inactive means no such curve, though single readings can be large or run the other way; further: potency means the concentration at half of the fitted maximal effect; the source files actives as falling curves though it sought activators and does not explain the sign; nearly all actives have a fitted effect of over 65% in size
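Purified B. subtilis ClpP, 10 microg/mL final in Tris/HCl pH8 with KCl, BSA, glycerol and Tween-20, cleaved an Abz/nitrotyrosine-quenched decapeptide. Fluorescence (ex 320, em 430) was read at 0 and 20 min at room temperature. Delta was normalized to 5.8 microM ADEP and DMSO/no-enzyme controls.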
Numbers without * were called inactive; ? = inconclusive; nt = not tested or not shown; [ ] = remark or other dose. Unless noted, the call rests on the fitted dose curve; in most records, active means well fitted inhibition curve with a large enough effect; inconclusive means small, poorly fitted or top-dose-only effect; inactive means flat fitted curve, though single readings scatter.

SMILES	DRD3 antagonist	TDP1 cell CPT	D3 ag	DT40 TDP1 no CPT	IL1B secr inh	ClpP mod
Cc1cccc(N2CCN(C(=O)c3cccc(-n4c(C)nc5cccnc54)c3)CC2)c1C	nt	7.3µM*	7	5.8µM*	nt	-2%
COc1ccc(NC(=O)c2cccc(N3C(=O)c4cccc([N+](=O)[O-])c4C3=O)c2)cc1	-8	-2%	-4	17%	-20	0%
COc1ccc(C2=CC(=O)C[C@H](c3ccc(OC)c(OC)c3)C2)cc1	17	13µM*	15	18µM*	-29	-4%
COc1ccc2[nH]cc(CCNc3cc(-c4ccc5c(c4)OCO5)ncn3)c2c1	nt	?	nt	21µM*	nt	nt
CCn1c(-c2ccccc2F)nc2cc(NC(C)=O)cc(C(=O)N3CCCC3c3nccs3)c21 (stereo not drawn)	nt	7%[9.04 µM]	nt	2%	nt	nt
CC(=O)C1=C(O)C(=O)N(c2nccs2)C1c1ccccc1F (stereo not drawn)	24	4%	6	-20%	28	2%
CCn1cc(CN2CCC(n3nccc3NC(=O)c3ccccc3OC)CC2)cn1	8	5%	2	-1%	-6	3%
O=S(=O)(N=C1C=CC(=NS(=O)(=O)c2ccccc2)c2ccccc21)c1ccccc1	4	7.3µM*	2	6.5µM*	0	-3%
CCOc1ccc(OCC)c(NC(=O)Cn2cccc2)c1	13	2%	-1	-27%	-1	-11%
Cc1ccc(Cn2c(=O)n(Cc3ccco3)c(=O)c3sc4ccccc4c32)cc1	nt	?	-10	?	nt	?
CC(=O)Nc1cccc(C(=O)/C=C/c2ccc(C)cc2)c1	-19	9.2µM*	-2	10µM*	-102*	-1%
CCOC(=O)c1cnc2cc(-c3ccc(OCC)cc3)nn2c1-c1ccccc1	nt	15µM*	36*	8.2µM*	nt	4%
COc1ccc(OC)c(/C=C/c2nc3ccccc3c(=O)n2-c2ccc(F)c(Cl)c2)c1	nt	?	-9	?	nt	-2%
COc1cccc(NC(=O)C(C)n2c(=O)cc(C(F)(F)F)c3c(C)nn(C)c32)c1 (stereo not drawn)	nt	16µM*	4	18µM*	nt	-12%
O=C(Nc1ccccn1)c1ccc(Br)c(S(=O)(=O)N2CCCC2)c1	16	-15%	-19	-21%	-8	0%
Cn1cnc(S(=O)(=O)N2CCC(C(=O)NCc3ccc(F)cc3)CC2)c1	nt	4%	-11	-5%	nt	-1%
COc1cccc(CNC(=O)c2cc3oc4ccccc4c3n2C)c1OC	11	-14%	4	-25%	-8	25µM*
Cc1ccc(S(=O)(=O)N2CCCCC2CCNC(=O)C(=O)Nc2ccccc2F)cc1 (stereo not drawn)	2	6.5µM*	-4	5.8µM*	67	-1%
Cc1ccc(C(=O)NC(=S)Nc2ccc(N3CCOCC3)cc2)c(C)c1	-9	-1%	-21	23µM*	2	nt
COc1ccc(OC)c(NC(=O)Cn2c(=O)oc3cc(S(=O)(=O)NCc4ccccc4)ccc32)c1	nt	?	3	15µM*	nt	0%
CN(C)C(=O)CCSc1nnc(-c2ccncc2)o1	14	2%	5	1%	21	nt
COc1ccc(C2SCC(=O)N2CCc2ccc(OC)c(OC)c2)cc1 (stereo not drawn)	0	7.3µM*	0	5.2µM*	3	0%
Cc1ccc(S(=O)(=O)N(C)c2ccc(C(=O)N3CCCCC3)cc2)cc1	35	9.2µM*	4	?	20	-2%
Cc1ccc(C)c(C(=O)CCC(=O)N2CCN(c3cccc(C(F)(F)F)c3)CC2)c1	35	15µM*	4	12µM*	2	0%
COc1ccc(-c2nc(CS(=O)CC(=O)NCc3ccc4c(c3)OCO4)c(C)o2)cc1OC (stereo not drawn)	-1	?	0	-14%	?	3%
SMILES	DRD3 antagonist	TDP1 cell CPT	D3 ag	DT40 TDP1 no CPT	IL1B secr inh	ClpP mod
O=C(COC(=O)c1cc[n+]([O-])cc1)Nc1ccc(Cl)cc1C(F)(F)F	10	29%	2	-1%	-5	-6%
CCOc1ccc(OCC)c(NC(=O)CN2CCN(CC)CC2)c1	-17	-7%	0	-20%	10	-7%
CC(C)c1ccc(NC(=O)C(=O)C2C(=O)Nc3ccccc32)cc1 (stereo not drawn)	-3	21µM*	-5	15µM*	21	-1%
O=C(C1CCN(S(=O)(=O)c2cccs2)CC1)N1CCN(c2ccccc2F)CC1	nt	-11%	-8	?	nt	-11%
COc1ccc(NC(=O)c2nnn(Cc3nc(-c4cc(Br)ccc4OC)oc3C)c2C)cc1	nt	-21%	2	18µM*	nt	0%
Cc1ccc(C)c(NC(=O)Nc2nnc(N(CC(C)C)CC(C)C)s2)c1	nt	?	-18	?	nt	2%
CCSc1nnc(NC(=O)[C@@H](NC(=O)c2ccccc2F)C(C)C)s1	4	1%	6	-20%	10	nt
CCCCCCSc1cccc(-c2nc3ccc(C)cn3c2NCc2ccccc2)c1	108	23µM*	14	21µM*	-61*	5%

Assay outcomes: PubChem BioAssay, National Center for Advancing Translational Sciences (NCATS)
